In PubChem BioAssay (NCATS):
Results filed as inconclusive are left out. Calls of active or inactive are those of the source. Calls follow the shape of the dose curve; as a rule, active = well fitted curve in the direction sought with a large enough effect; inconclusive = small, poorly fitted or top-dose-only effect, or another doubt; inactive = no such curve, though single readings can be large; an effect the other way counts as inactive or inconclusive.

Tests used:
[1] = system: Es-2; assay: Primary qHTS to identify gynecologic anti-cancer compounds using libraries of approved drugs and bioactive compounds (AID 1345084); conditions: Gynecologic cancer cell panel viability, ATPlite luminescence, 48 h; series mostly up to 57.5 µM; also: nearly all actives have a fitted effect of over 55% in size
How it was run: (§1)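 Cytotoxicity screen measuring ATP content by luciferase luminescence. Each compound is applied at five concentrations for 48 h at 37 C with 5% CO2.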

[2] = system: HeLa; assay: as above; conditions: Gynecologic cancer cell panel viability, ATPlite luminescence, 48 h; series mostly up to 57.5 µM
How it was run: as §1

[3] = system: Hek293T; assay: as above; conditions: Gynecologic cancer cell panel viability, ATPlite luminescence, 48 h, control line for the selectivity index; series mostly up to 57.5 µM
How it was run: as §1

[4] = system: JEG-3; assay: as above; conditions: Gynecologic cancer cell panel viability, ATPlite luminescence, 48 h; series mostly up to 57.5 µM
How it was run: as §1

[5] = system: OV90; assay: as above; conditions: Gynecologic cancer cell panel viability, ATPlite luminescence, 48 h; series mostly up to 57.5 µM
How it was run: as §1

[6] = system: PA-1; assay: as above; conditions: Gynecologic cancer cell panel viability, ATPlite luminescence, 48 h; series mostly up to 57.5 µM
How it was run: as §1

[7] = system: SKOV3; assay: as above; conditions: Gynecologic cancer cell panel viability, ATPlite luminescence, 48 h; series mostly up to 57.5 µM
How it was run: as §1

[8] = system: Tov-21-G; assay: as above; conditions: Gynecologic cancer cell panel viability, ATPlite luminescence, 48 h; series mostly up to 57.5 µM
How it was run: as §1

[9] = system: Tov112D; assay: as above; conditions: Gynecologic cancer cell panel viability, ATPlite luminescence, 48 h; series mostly up to 57.5 µM
How it was run: as §1

[10] = Drug repurposing screens with cells derived from glioblastoma tumor samples (AID 1345199); conditions: GBM patient neurospheres viability, ATP luminescence, 48 h; also: nearly all actives have a fitted effect of over 40% in size
How it was run: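 Primary testing used CD133+ neurospheres from four GBM patients, seven concentrations, 48 h exposure and ATP-based viability; confirmation added three slower-growing patient lines.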

[11] = at 45.9 µM (top of the series), tumour line B
[12] = at 45.9 µM (top of the series), tumour line D
[13] = at 46.1 µM (top of the series), tumour line C
[14] = at 20 µM (top of the series), tumour line C
[15] = at 21.2 µM (top of the series), tumour line B
[16] = at 21.2 µM (top of the series), tumour line D
% is scaled to controls: 0 for no effect and ±100 for the full control effect; potency is read from the fitted curve at half-maximal effect.

N/C(=N\N=C\c1ccc(Cl)cc1)N/N=C/c1ccc(Cl)cc1
active: Potency [7] 31.6 µM
inactive: Potency [1] | Potency [2] | Potency [3] | Potency [4] | Potency [5] | Potency [6] | Potency [8] | Potency [9]

CC(C)(C)CC(C)(C)c1ccc(O)c(-n2nc3ccccc3n2)c1
inactive: Potency [1] | Potency [2] | Potency [3] | Potency [4] | Potency [5] | Potency [6] | Potency [7] | Potency [8] | Potency [9]

c1ccc(-c2nc[nH]c2-c2ccccc2)cc1
inactive: Potency [1] | Potency [2] | Potency [3] | Potency [4] | Potency [5] | Potency [6] | Potency [7] | Potency [8] | Potency [9] | activity, negative = cell killing [10, 11] -16.2%

Clc1cccc(C(c2ccc3nc[nH]c3c2)n2ccnc2)c1 (centres undefined)
inactive: Potency [1] | Potency [2] | Potency [3] | Potency [4] | Potency [5] | Potency [6] | Potency [7] | Potency [8] | Potency [9]

O=C(Nc1ccc([N+](=O)[O-])cc1)Nc1ccc([N+](=O)[O-])cc1
inactive: Potency [1] | Potency [2] | Potency [3] | Potency [4] | Potency [5] | Potency [6] | Potency [7] | Potency [8] | Potency [9] | activity, negative = cell killing [10, 12] -14.3% | activity, negative = cell killing [10, 13] -15.7%

Cc1cn([C@H]2C[C@H](F)[C@@H](CO)O2)c(=O)[nH]c1=O
inactive: Potency [1] | Potency [2] | Potency [3] | Potency [4] | Potency [5] | Potency [6] | Potency [7] | Potency [8] | Potency [9] | activity, negative = cell killing [10, 11] -16.6% | activity, negative = cell killing [10, 12] -21.3% | activity, negative = cell killing [10, 13] -27%

COc1ccc(S(=O)(=O)N2c3ccc(Cl)cc3[C@@](O)(c3ccccc3Cl)[C@H]2C(=O)N2CCC[C@@H]2C(N)=O)cc1OC
inactive: Potency [1] | Potency [2] | Potency [3] | Potency [4] | Potency [5] | Potency [6] | Potency [7] | Potency [8] | Potency [9] | activity, negative = cell killing [10, 11] -16.9% | activity, negative = cell killing [10, 12] -6.65% | activity, negative = cell killing [10, 13] -27%

CCCCCCCCCCC[C@@H](C[C@@H]1OC(=O)[C@H]1CCCCCC)OC(=O)[C@H](CC(C)C)NC=O
active: Potency ([10]; tumour line A) 10 µM
inactive: Potency [1] | Potency [2] | Potency [3] | Potency [4] | Potency [5] | Potency [6] | Potency [7] | Potency [8] | Potency [9] | activity, negative = cell killing [10, 12] -23%

CCCCCCCC/C=C\CCCCCCCCN
inactive: Potency [1] | Potency [2] | Potency [3] | Potency [4] | Potency [5] | Potency [6] | Potency [7] | Potency [8] | Potency [9] | activity, negative = cell killing [10, 11] -5.85% | activity, negative = cell killing [10, 12] -1.47% | activity, negative = cell killing [10, 13] -19.7%

CCOC(=O)Nc1ccc2c(c1)N(C(=O)CCN1CCOCC1)c1ccccc1S2
inactive: Potency [1] | Potency [2] | Potency [3] | Potency [4] | Potency [5] | Potency [6] | Potency [7] | Potency [8] | Potency [9] | activity, negative = cell killing [10, 14] -16.1% | activity, negative = cell killing [10, 15] -11.1% | activity, negative = cell killing [10, 16] -19.6%

C=C[C@@]1(C)CC(=O)[C@]2(O)[C@@]3(C)[C@@H](O)CCC(C)(C)[C@@H]3[C@H](O)[C@H](OC(C)=O)[C@@]2(C)O1
inactive: Potency [1] | Potency [2] | Potency [3] | Potency [4] | Potency [5] | Potency [6] | Potency [7] | Potency [8] | Potency [9] | activity, negative = cell killing [10, 11] 7.18% | activity, negative = cell killing [10, 13] -36.3%

COc1ccc(CN(CCN(C)C)c2ncccn2)cc1
inactive: Potency [1] | Potency [2] | Potency [3] | Potency [4] | Potency [5] | Potency [6] | Potency [7] | Potency [8] | Potency [9] | activity, negative = cell killing [10, 11] -6.69% | activity, negative = cell killing [10, 13] -7.28%

CC(C)[N+](C)(C)CC(O)COc1cccc2ccccc12 (centres undefined)
inactive: Potency [1] | Potency [2] | Potency [3] | Potency [4] | Potency [5] | Potency [6] | Potency [7] | Potency [8] | Potency [9] | activity, negative = cell killing [10, 11] -19.8% | activity, negative = cell killing [10, 12] -17.5% | activity, negative = cell killing [10, 13] -27.6%

CCCCCCCCCCCCCCCCO
inactive: Potency [1] | Potency [2] | Potency [3] | Potency [4] | Potency [5] | Potency [6] | Potency [7] | Potency [8] | Potency [9] | activity, negative = cell killing [10, 11] -2.36% | activity, negative = cell killing [10, 12] 5.55% | activity, negative = cell killing [10, 13] 3.59%

CO[C@H]1C=CO[C@@]2(C)Oc3c(C)c(O)c4c(O)c(c(/C=N/N5CCN(C)CC5)c(O)c4c3C2=O)NC(=O)/C(C)=C\C=C[C@H](C)[C@H](O)[C@@H](C)[C@@H](O)[C@@H](C)[C@H](OC(C)=O)[C@@H]1C
inactive: Potency [1] | Potency [2] | Potency [3] | Potency [4] | Potency [5] | Potency [6] | Potency [7] | Potency [8] | Potency [9]

CN(CCCN1c2ccccc2CCc2ccccc21)CC(=O)c1ccc(Cl)cc1
inactive: Potency [1] | Potency [2] | Potency [3] | Potency [4] | Potency [5] | Potency [6] | Potency [7] | Potency [8] | Potency [9]

O=C(CCN1CCN2CCCC2C1)N1c2ccccc2Sc2ccc(Cl)cc21 (centres undefined)
inactive: Potency [1] | Potency [2] | Potency [3] | Potency [4] | Potency [5] | Potency [6] | Potency [7] | Potency [8] | Potency [9]

O=C(O)c1ccc(S(=O)(=O)N(Cl)Cl)cc1
inactive: Potency [1] | Potency [2] | Potency [3] | Potency [4] | Potency [5] | Potency [6] | Potency [7] | Potency [8] | Potency [9] | activity, negative = cell killing [10, 11] -12% | activity, negative = cell killing [10, 12] -8.56% | activity, negative = cell killing [10, 13] -26.9%

C[N+]1(C)CCC(=C(c2ccccc2)c2ccccc2)CC1
inactive: Potency [1] | Potency [2] | Potency [3] | Potency [4] | Potency [5] | Potency [6] | Potency [7] | Potency [8] | Potency [9] | activity, negative = cell killing [10, 14] 3.13% | activity, negative = cell killing [10, 15] -8.97% | activity, negative = cell killing [10, 16] 4.56%
